Results filed as inconclusive are left out. The source made the active and inactive calls. Unless noted, calls follow the shape of the dose curve; as a rule, active = well fitted curve in the direction sought with a large enough effect in the repeat runs; inconclusive = weak or mixed curves; inactive = no such curve, though single readings can be large; an effect the other way counts as inactive or inconclusive.
How the values were obtained:
[1] = qHTS assay to identify small molecule antagonists of the retinoid acid receptor (RAR) signaling pathway - cell viability counter screen (AID 1159551); also: nearly all actives have a fitted effect of over 35% in size
Summary of the method: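 ATP-based viability, C3RL4 cells, 6 h at 37 C with 1 uM final retinol co-added after compound; luminescence read 30 min post CellTiter-Glo, RT.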

[2] = qHTS assay to identify small molecule agonists of the retinoic acid receptor (RAR) signaling pathway (AID 1159553); also: potency is read from the fitted curve at half-maximal effect
Summary of the method: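 Quantitative high-throughput format: the Tox21 10K library was tested on C3RL4 RARE-luciferase cells for 6 hr at 37 C and 5% CO2, with luminescence measured after a 30 min room-temperature reagent step.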

[3] = qHTS assay to identify small molecule antagonists of the estrogen related receptor (ERR) signaling pathway from Tox21 library - cell viability counter screen (AID 1224834); also: nearly all actives have a fitted effect of over 30% in size; also: potency is read from the fitted curve at half-maximal effect
Summary of the method: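 Compounds in DMSO were pinned onto ERR cells that had been incubated for 6 h, and the plates were held at 37 C for 17.5 h. CellTiter-Fluor reagent was then added and fluorescence was measured after 30 min.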

[4] = molecular target: Luciferin 4-monooxygenase (Photinus pyralis) (UniProt P08659); assay: qHTS assay to identify small molecule inhibitors of firefly luciferase (AID 1224835); also: series mostly up to about 120 µM; nearly all actives have a fitted effect of over 25% in size
Chain of Luciferin 4-monooxygenase (Photinus pyralis) (P08659 whole entry, looked up): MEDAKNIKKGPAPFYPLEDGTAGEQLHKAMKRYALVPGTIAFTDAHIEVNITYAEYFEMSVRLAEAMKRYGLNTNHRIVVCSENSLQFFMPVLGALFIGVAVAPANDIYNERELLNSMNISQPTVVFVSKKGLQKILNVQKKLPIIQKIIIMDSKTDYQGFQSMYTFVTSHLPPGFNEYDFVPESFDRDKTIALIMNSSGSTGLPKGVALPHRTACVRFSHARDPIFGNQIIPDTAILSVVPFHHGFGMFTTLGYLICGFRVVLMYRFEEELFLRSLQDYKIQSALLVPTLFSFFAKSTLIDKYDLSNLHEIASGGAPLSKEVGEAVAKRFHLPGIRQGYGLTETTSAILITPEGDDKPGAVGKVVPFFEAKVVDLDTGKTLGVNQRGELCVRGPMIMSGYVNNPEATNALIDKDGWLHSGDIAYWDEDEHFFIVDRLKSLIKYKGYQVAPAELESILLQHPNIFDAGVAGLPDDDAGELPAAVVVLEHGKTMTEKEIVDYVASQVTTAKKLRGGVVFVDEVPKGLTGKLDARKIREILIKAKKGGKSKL
Summary of the method: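 Quantitative HTS format; KM concentrations of both substrates. Purified P. pyralis FLuc activity quantified from luminescence images.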

[5] = qHTS assay to identify small molecule agonists of the constitutive androstane receptor (CAR) signaling pathway - cell viability counter screen (AID 1224836); also: series mostly up to about 92 µM; nearly all actives have a fitted effect of over 45% in size
Summary of the method: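 Compound titrations (15 concentrations) went onto HepG2-CYP2B6-hCAR cells 4 h after seeding, alongside PK11195 at a final 0.75 uM; a 23 h, 37 C/5% CO2 incubation preceded CellTiter-Fluor viability measurement.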

[6] = qHTS assay to identify small molecule antagonists of the constitutive androstane receptor (CAR) signaling pathway - cell viability counter screen (AID 1224837); also: series mostly up to about 92 µM; nearly all actives have a fitted effect of over 45% in size
Summary of the method: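 Cells are seeded, rested 4 hr at 37 C/5% CO2, dosed with compound (15-point series) and 50 nM CITCO, incubated a further 23 hr, and then CellTiter-Fluor reagent is added before fluorescence is read. The line is HepG2 with stable hCAR and CYP2B6-2.2kb.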

[7] = molecular target: Nuclear receptor subfamily 1 group I member 3 (Homo sapiens) (UniProt Q14994); assay: qHTS assay to identify small molecule antagonists of the constitutive androstane receptor (CAR) signaling pathway (AID 1224838);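 also: HepG2 cells stably expressing hCAR with CYP2B6 luciferase reporter stimulated by CITCO; nearly all actives have a fitted effect of over 40% in size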
Chain of Nuclear receptor subfamily 1 group I member 3 (Homo sapiens) (Q14994 whole entry, looked up): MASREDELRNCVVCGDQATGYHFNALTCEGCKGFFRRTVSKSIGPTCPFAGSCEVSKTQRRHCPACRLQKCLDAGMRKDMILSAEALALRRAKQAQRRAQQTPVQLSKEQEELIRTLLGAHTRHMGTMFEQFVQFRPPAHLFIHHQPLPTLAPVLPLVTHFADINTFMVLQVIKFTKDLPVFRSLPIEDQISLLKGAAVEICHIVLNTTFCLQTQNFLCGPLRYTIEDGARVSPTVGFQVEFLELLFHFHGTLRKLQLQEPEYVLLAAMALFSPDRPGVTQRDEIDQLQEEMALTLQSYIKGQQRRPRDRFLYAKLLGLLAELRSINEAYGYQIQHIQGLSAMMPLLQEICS
Summary of the method: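 Luminescence from a CYP2B6-2.2kb promoter reporter in hCAR-expressing HepG2 cells reflects CAR signaling. Cells received compounds at 15 concentrations and 50 nM CITCO (final), then incubated 24 h at 37 C/5% CO2.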

[8] = molecular target: Nuclear receptor subfamily 1 group I member 3 (Homo sapiens) (UniProt Q14994); assay: qHTS assay to identify small molecule agonists of the constitutive androstane receptor (CAR) signaling pathway (AID 1224839); also: nearly all actives have a fitted effect of over 15% in size; also: potency is read from the fitted curve at half-maximal effect;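 as to activation: HepG2 cells stably carrying human CAR and a CYP2B6 luciferase reporter; series mostly up to about 92 µM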
Summary of the method: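 In this screen, CAR-driven CYP2B6 promoter activity is measured by luminescence in HepG2-CYP2B6-hCAR cells after 24 h with test compounds and 0.75 uM PK11195 (final concentration).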

[9] = qHTS assay to identify small molecule antagonists of the estrogen related receptor signaling pathway with the pleiotropic PPARgamma coactivator (PGC) from Tox21 10K library - cell viability counter screen (AID 1224840; active = well fitted cell-killing curve with a large enough effect in the repeat runs, not every such curve was filed as active; also: nearly all actives have a fitted effect of over 40% in size)
Summary of the method: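 Cell viability is measured by CellTiter-Fluor fluorescence in PGC/ERR cells that receive compounds after a 6-hour attachment period and are then incubated 17.5 hours at 37 C.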

[10] = qHTS assay to identify small molecule agonists of the estrogen related receptor signaling pathway with the pleiotropic PPARgamma coactivator (PGC) from Tox21 10K library (AID 1224842); also: nearly all actives have a fitted effect of over 15% in size
Summary of the method: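 PGC/ERR reporter cells (NTP line) were seeded 2,000 per well, rested 6 h at 37 C/5% CO2, then pin-dosed with compounds in DMSO for 18 h at 37 C; luciferase read by One-Glo luminescence after 30 min at room temperature.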

[11] = qHTS assay to identify small molecule antagonists of the estrogen related receptor signaling pathway with the pleiotropic PPARgamma coactivator (PGC) from Tox21 10K library (AID 1224841; call rule not given here; also: series mostly up to about 92 µM; actives are mostly falling curves and most rising ones were filed inactive; nearly all actives have a fitted effect of over 50% in size)
Summary of the method: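 Cells stably carrying the PGC/ERR reporter, seeded at 2,000 per well, received pin-transferred compounds 6 h post-plating. Exposure lasted 18 h at 37 C. Signal: One-Glo luminescence.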

[12] = qHTS assay to identify small molecule antagonists of the retinoic acid receptor (RAR) signaling pathway (AID 1159552; also: nearly all actives have a fitted effect of over 50% in size)
Summary of the method: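 Readout: luciferase luminescence, 30 min post-reagent at RT. Setup: C3RL4 RARE reporter cells, compounds plus retinol 1 uM final, 6 hr incubation at 37 C and 5% CO2.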

[13] = molecular target: Thyrotropin receptor (Homo sapiens) (UniProt P16473); assay: qHTS assay to identify small molecule agonists of the thyroid stimulating hormone receptor (TSHR) signaling pathway (AID 1224843; calls by dose curve; also: nearly all actives have a fitted effect of over 45% in size)
Chain of Thyrotropin receptor (Homo sapiens) (P16473 whole entry, looked up): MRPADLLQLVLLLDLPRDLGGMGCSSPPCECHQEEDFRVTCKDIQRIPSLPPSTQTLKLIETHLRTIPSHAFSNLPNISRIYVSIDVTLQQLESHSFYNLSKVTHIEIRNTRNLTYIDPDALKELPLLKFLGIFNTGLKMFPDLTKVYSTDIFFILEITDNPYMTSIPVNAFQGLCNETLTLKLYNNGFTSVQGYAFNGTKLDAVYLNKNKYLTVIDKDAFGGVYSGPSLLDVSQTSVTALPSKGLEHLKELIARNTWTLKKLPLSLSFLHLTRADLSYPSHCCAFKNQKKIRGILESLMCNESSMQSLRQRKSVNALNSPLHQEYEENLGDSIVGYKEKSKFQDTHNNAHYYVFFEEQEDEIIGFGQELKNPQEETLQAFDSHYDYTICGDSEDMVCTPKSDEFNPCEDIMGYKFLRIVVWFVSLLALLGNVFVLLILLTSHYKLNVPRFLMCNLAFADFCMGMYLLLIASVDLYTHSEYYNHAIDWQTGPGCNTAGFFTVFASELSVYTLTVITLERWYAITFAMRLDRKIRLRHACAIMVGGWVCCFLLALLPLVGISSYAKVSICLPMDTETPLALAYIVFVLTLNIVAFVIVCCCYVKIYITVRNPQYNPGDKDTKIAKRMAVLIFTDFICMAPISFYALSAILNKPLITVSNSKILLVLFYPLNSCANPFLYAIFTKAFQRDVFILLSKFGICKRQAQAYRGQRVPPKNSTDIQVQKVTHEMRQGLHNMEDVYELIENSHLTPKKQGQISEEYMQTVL
Summary of the method: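 Using 15 concentrations per compound in triplicate, cAMP production was monitored in TSHR-HEK293 cells after 30 min compound incubation at RT; HTRF reagents followed, with fluorescence intensity recorded after 1 h.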
% is scaled to controls: 0 for no effect and ±100 for the full control effect.

COc1ccc2cc1Oc1cc3c(cc1OC)CC[N+](C)(C)[C@H]3Cc1ccc(cc1)Oc1c(OC)c(OC)cc3c1[C@@H](C2)[N+](C)(C)CC3
inactive: outcome [1] | Potency [2] | Potency [3] | Potency [4] | outcome [5] | outcome [6] | Potency [7] | Potency [8] | outcome [9] | Potency [10]

CCCO[Si](OCCC)(OCCC)OCCC
inactive: outcome [1] | Potency [3] | Potency [4] | outcome [5] | outcome [6] | Potency [7] | Potency [8] | outcome [9] | Potency [11] | Potency [10]

Cc1ncc([C@@H](CCCCCCc2ccc3c(n2)NCCC3)CC(=O)O)cn1
active: Potency [3] 109 nM
inactive: outcome [1] | Potency [4] | outcome [5] | outcome [9]

O=C(c1ccccc1O)c1ccccc1O
inactive: outcome [1] | Potency [12] | Potency [2] | outcome [5] | outcome [6] | Potency [7] | Potency [8] | outcome [9]

CCCCCCCCCCOc1cc2c(=O)c(C(=O)OCC)c[nH]c2cc1OCC
inactive: activity change, negative = cytotoxicity [1] 1.07% [at 8.39 µM] | viability change, negative = cytotoxic [3] 3.47% [at 8.39 µM] | activity change, negative = inhibition [4] -1.76% [at 10.5 µM] | viability change, negative = cytotoxic [5] 4.44% [at 8.39 µM] | activity change, negative = cytotoxicity [6] 5.07% [at 8.39 µM] | activity, negative = inhibition [7] 5.74% [at 8.39 µM] | activation [8] -0.235% [at 8.39 µM] | viability change, negative = cytotoxic [9] 9.28% [at 8.39 µM] | activation [13] -0.126% [at 8.39 µM]

COC(=O)Nc1ccc(Cl)c(Cl)c1
active: Potency [8] 60.8 µM
inactive: outcome [1] | Potency [12] | Potency [2] | Potency [3] | outcome [5] | outcome [6] | Potency [7] | outcome [9]

CCN[C@@H]1C[C@H](N)[C@@H](OC2OC(CN)=CCC2N)[C@H](O)[C@H]1O[C@H]1OC[C@](C)(O)[C@H](NC)[C@H]1O (stereo not given in full)
inactive: activity change, negative = cytotoxicity [1] 2.69% [at 0.349 µM] | activity, negative = inhibition [12] 11.8% [at 0.349 µM] | activation [2] 1.16% [at 0.756 µM] | viability change, negative = cytotoxic [3] 5.78% [at 0.349 µM] | activity change, negative = inhibition [4] -1.17% [at 0.435 µM] | viability change, negative = cytotoxic [5] 2.22% [at 0.349 µM] | activity change, negative = cytotoxicity [6] 0.22% [at 0.349 µM] | viability change, negative = cytotoxic [9] -0.298% [at 0.349 µM]

C=C[Si](OC(C)=O)(OC(C)=O)OC(C)=O
inactive: outcome [1] | Potency [12] | Potency [3] | Potency [4] | outcome [5] | outcome [6] | Potency [7] | Potency [8] | outcome [9]

COc1cc(-c2ccc(=O)[nH]n2)ccc1OC(F)F
inactive: outcome [1] | Potency [2] | Potency [3] | Potency [4] | outcome [5] | outcome [6] | Potency [7] | Potency [8] | outcome [9]

CC(C)(CCC(=O)O)C(=O)O
inactive: outcome [1] | Potency [3] | Potency [4] | outcome [5] | outcome [6] | Potency [7] | Potency [8] | outcome [9]

CC(C)COC(=O)c1ccc(N)cc1
active: Potency [2] 18.8 µM
inactive: outcome [1] | Potency [12] | Potency [3] | outcome [5] | outcome [6] | Potency [7] | outcome [9] | Potency [11] | Potency [13]

N[C@H](C(=O)O)[C@@H](O)c1ccc(O)c(O)c1
inactive: outcome [1] | Potency [3] | Potency [4] | outcome [5] | outcome [6] | outcome [9] | Potency [13]

[Ca+2]
inactive: outcome [1] | Potency [2] | Potency [3] | Potency [4] | outcome [5] | outcome [6] | outcome [9] | Potency [13]

Reference: PubChem BioAssay (Tox21)
